IL-2 act: qHTS of IL-2 Activators. AID 652025, 2013. IL-2 activation reporter assay, cell-based qHTS; stimulated with anti-CD3/CD4/CD28 beads; in transgenic mouse T cells. activation, % (series mostly up to about 46 µM). actives 0.065% (n = 360,000); in the data active = activation above about 50%; inconclusive = mostly about 30% to 49%; also: 0% is about no effect
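Unstimulated transgenic mouse T cells; 60-min compound exposure; bead-based TCR/CD4/CD28 stimulation; 18 h culture, 37 degrees C; dual fluorescence (EGFP, DsRed) plate cytometry.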
p53 reactivation: qHTS assay for re-activators of p53 using a Luc reporter; H1299 p53-A138V BP100-luciferase reporter, luminescence, 24 h; Potency, µM (doses to about 92.2 µM), without a hit: at the top dose activity change, positive = activation, most hits filed as activators; actives 0.063% (n = 320,000); AID 504706, 2011; also: potency is read from the fitted curve at half-maximal effect; % of control where 0% means no effect; nearly all actives have a fitted effect of over 45% in size
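p53-null H1299 cells stably carrying temperature-sensitive p53-A138V and a BP100-luciferase reporter were pinned with compounds (4-point, 1:5 series) and held 24 hrs at 37 deg C. Luminescence was read 10 min after detection reagent.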
BRCA1 expr act: qHTS Assay to Identify Small Molecule Activators of BRCA1 Expression | MCF7-BRCA1-FFLuc reporter, luminescence, 48 h; response scale: scaled: vehicle 0%, 10 µM genistein 100% | Potency, µM (top dose mostly 46.1 µM), inactives show at the top dose activation, actives largely listed as activators | actives 1.1% (n = 380,000) | AID 624202, 2012; also: potency is read from the fitted curve at half-maximal effect; nearly all actives have a fitted effect of over 80% in size
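Using MCF7 cells harboring a BRCA1 firefly luciferase reporter, plated 2 h before compound pinning, the screen measured luminescence after 48 h incubation. Responses were normalized to DMSO and 10 microM genistein, then fitted for concentration-effect.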
TCR activator: Activators of T cell receptors: qHTS campaign. primary human leukocytes, anti-CD3, IL-2 HTRF, 48 h. Potency, µM (series often up to 9.22 µM), inactives show top-dose activation of IL-2 secretion, actives largely listed as activators. 330,000 tested, under 10 active. AID 504894, 2011; also: % of control where 0% means no effect
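IL-2 produced over 48 hr by a-CD3 bead-stimulated primary human leukocytes exposed to compounds was detected with a homogeneous time-resolved FRET immunoassay, 665nm acceptor signal after 320nm excitation.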
Mito fusion act: qHTS Assay for Small Molecule Inhibitors of Mitochondrial Division or Activators of Mitochondrial Fusion | S. cerevisiae fusion-defective mutant growth rescue, CellTiterGlo 48 h | Potency, µM (highest dose often 46.1 µM), without a hit: at the top dose growth rescue (activation), hits mostly activators | actives 0.23% (n = 320,000) | AID 485298, 2010; also: potency is read from the fitted curve at half-maximal effect; % of control where 0% means no effect; nearly all actives have a fitted effect of over 45% in size
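Read-out: ATP-based luminescence (CellTiterGlo, 10 min ambient) reporting growth of fusion-defective ts yeast after 48 hours at 37C on glycerol/ethanol YPEG medium in the presence of compound.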
* marks the source's active call; other numbers are inactive results; ? = inconclusive; . = no result given; ! = not confirmed by another sample; [ ] = dose if it differs, or a comment. In the library only some 1.3% were active in any assay of this set; here they are far more common. Unless noted, calls follow the shape of the dose curve; as a rule, active = well fitted curve in the direction sought with a large enough effect; inconclusive = small, poorly fitted or top-dose-only effect, or another doubt; inactive = no such curve, though single readings can be large; an effect the other way counts as inactive or inconclusive.

SMILES	IL-2 act	p53 reactivation	BRCA1 expr act	TCR activator	Mito fusion act
CCc1nc2oc3ccccc3c(=O)c2cc1C(=O)OC	0	?	3.2µM*	-50%	-5%
Cc1ccc(NC(=O)CCC(=O)c2cccs2)c(Br)c1	-3	11%	6.3µM*	7%	-2%
COc1cccc(Nc2nc(CC(C)=O)ns2)c1	4	13%	11µM*	-2%	-1%
COCc1nc2oc3ccc(F)cc3c(=O)c2cc1C(=O)OC	-5	6%	4µM*	-1%	-3%
COc1ccc(C(=O)N2CCN(c3nc4c(C)c(Cl)ccc4s3)CC2)c(OC)c1	.	.	70%	.	.
CC1CCC(NC(=O)c2cccn2C)CC1 (stereo not given)	0	.	?	-1%	.
Cc1c(C(=O)N(Cc2ccc(Cl)cc2)C2CCS(=O)(=O)C2)oc2ccccc12 (stereo not given)	-2	-4%	-31%	2%	14µM*
Cc1cc(C)c(NC(=O)c2sc3nc(C)[nH]c(=O)c3c2C)c(C)c1	.	1%	.	.	-25%
O=C(C[n+]1ccncc1)c1ccc2ccccc2c1	.	.	-3%	.	.
CN(CCN1CCOCC1)C(=O)c1cc(COc2ccc(F)cc2Cl)on1	-1	.	19%	.	.
Cc1cc(O)cc2c1O[C@](C)(CCC(=O)O)CC2	.	.	0%	.	.
COc1ccccc1NC(C)C(=O)c1c[nH]c2ccccc12 (stereo not given)	.	.	13µM*	.	.
COC(=O)c1ccccc1NC(=O)COc1ccccc1C(=O)Nc1ccccc1	.	.	0%	.	.
CCOC(=O)c1cc(S(=O)(=O)Nc2ccc(OC)c(Cl)c2)[nH]n1	.	.	5%	.	.
O=C(Nc1ccc(CN2CCOCC2)cc1)c1ccccc1F	-2	?	70%	2%[46.1 µM]	-2%
CCc1ccccc1N(C)C(=O)c1cc2c(=O)oc3ccccc3c2s1	.	.	6%	.	.
Cc1ccc(NC(=S)N2CCC(c3ccc(C)cc3)C2)cc1 (stereo not given)	0	28%	11µM*	-1%	-2%
O=C(N/N=C/c1c(Cl)cccc1Cl)c1ccc(F)cc1	-2	20%	-11%	5%	-2%
Cc1nc2ccc(NC(=O)N3CCSCC3)cc2s1	0	12%	66%	1%	1%
CCCN1CNc2c(c(=O)[nH]c(=S)n2CCc2cccc(OC)c2OC)C1	.	.	0%	.	.
O=[N+]([O-])c1cc(C(F)(F)F)ccc1NCCc1c[nH]c2ccccc12	-1	40µM*	-26%	-4%[46.1 µM]	-7%
O=C(Cc1ccc(Br)cc1)NO	.	.	0%	.	.
CC(C)(C)C(=O)Cn1ncc(N2CCCC2)c(Br)c1=O	-2	5%	10µM*	1%	2%
COc1ccc(CC(=O)Nc2ccc(C(N)=O)cc2)cc1	1	-1%	-5%	2%	-3%
O=C1CC(c2cccc(Br)c2)c2cc3c(cc2N1)CCC3 (stereo not given)	-2	-9%	-73%	-3%	-12%
SMILES	IL-2 act	p53 reactivation	BRCA1 expr act	TCR activator	Mito fusion act
N/C(=N\OC(=O)CSc1ccccc1)c1ccccn1	-1	11%	6.3µM*	-4%	5%
CCc1nonc1NC(=O)COc1cc(C)c(Cl)c(C)c1	0	0%	-19%	-11%	11µM*
CC(C)=CCC/C(C)=C/COc1c2ccoc2cc2oc(=O)ccc12	.	.	-11%	.	.
NCCCNc1ccc(Br)cn1	.	.	-1%	.	.
Nc1ccc2nc(-c3ccccc3)[nH]c2c1	-2	9%	97%	-2%	-4%
O=C(CCOc1ccccc1F)N1CCN(c2ccccc2O)CC1	1	13%	11µM*	4%	-8%
CC1=CC(c2ccccc2)=Nc2ccc(C)cc2N1	0	?	7.1µM*	-2%[46.1 µM]	-3%
O=C(O)/C=C/C(=O)Nc1ccc2c(c1)C(=O)c1ccccc1C2=O	1	18%	11µM*	11%	6%
CN(C)C(=O)/C=C\c1cn(-c2ccccc2)nc1-c1ccc2c(c1)OCCO2	1	-9%	-4%	1%	18µM*

High-throughput results (PubChem)
